Measured values reported in PubChem BioAssay AID493203 (National Center for Advancing Translational Sciences (NCATS), 2011).
Results filed as inconclusive are left out. Entries that show only a call come without a potency. Activity calls are given as the source filed them. Calls follow the shape of the dose curve; as a rule, active = well fitted activation curve with a large enough effect; inconclusive = small, poorly fitted or top-dose-only effect; inactive = flat fitted curve, though single readings scatter.
Potency is read from the fitted curve at half-maximal effect.

Assay: qHTS Assay for NPC1 Promoter Activators: Initial hit validation from the primary screen
Conditions: Huh7 NPC1 promoter-luciferase reporter, luminescence, 24 h; series mostly up to 46.1 µM
Outline: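 Promoter activation measured as luciferase luminescence (Amplite reagent, 10 minutes ambient) after 24 hours' compound exposure at 37C. Cells: NPC1-luciferase Huh7, 1500 per well, reduced-serum OP-MEM I plus 10% FBS.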
For `CCN(CC(=O)N(CC(C)C)c1c(N)n(CC(C)C)c(=O)[nH]c1=O)Cc1nc2ccccc2c(=O)[nH]1`, the Potency was “inactive”. In the case of `Cc1c(C(O)CN2CCN(Cc3ccc4c(c3)OCO4)CC2)c2ccccc2n1C` (stereo not drawn), the Potency is reported as “inactive”. For `Nc1ccccc1C(=O)N/N=C1/C2CN3CCN(C2)CC1(Cc1ccccc1)C3`, the Potency was “inactive”. With `CN(C)C(=O)[C@H]1C[C@H]1[C@@H](O)[C@H](CO)NC(=O)[C@H](COCc1ccccc1)NC(=O)OC(C)(C)C` the Potency was “inactive”. In the case of `CCN(CC)S(=O)(=O)c1ccc(NCc2ccccn2)nc1`, the Potency is reported as “inactive”. With `C=CCOC(=O)N1CCN(c2cccc(C(F)(F)F)c2)CC1` the Potency was “inactive”. With `CN(C)C(CNC(=O)CNC(=O)c1ccc2ccccc2c1)c1ccccc1` (stereo not drawn) the Potency was “inactive”. In the case of `CCCCCCC(=O)Nc1ccc(C(=O)N/N=C/c2cccnc2)cc1`, the Potency is reported as “inactive”. With `CCCCn1c(CCNC(=O)c2cccs2)nc2ccccc21` the Potency was “inactive”. For `CCOc1ccc(S(=O)(=O)NCc2ccccc2)cc1C(N)=O`, the Potency was “inactive”. With `COC(=O)c1ccc(NC(=O)c2ccc3nc(C)sc3c2)cc1` the Potency was 888 nM (active). For `CC(=O)Nc1ccc(-c2csc(Nc3ncccn3)n2)cc1`, the Potency was 499 nM (active). With `O=C(Nc1nc2ccc(F)cc2s1)c1ccc(N2CCCC2=O)cc1` the Potency was 141 nM (active). For `O=C(N/N=C/c1ccc(-c2ccc(Br)cc2)o1)c1ccc2c(c1)OCO2`, the Potency was “inactive”. In the case of `CC1CN(C(=O)c2ccncc2)CC(C)O1` (stereo not drawn), the Potency is reported as “inactive”. With `Cc1ccc(C2C3=C(CC(C)(C)CC3=O)N(CCN3CCOCC3)C3=C2C(=O)CC(C)(C)C3)cc1` the Potency was “inactive”. With `COc1ccc(S(=O)(=O)N2CCCC(C(=O)NCc3ccncc3)C2)cc1Cl` (stereo not drawn) the Potency was “inactive”. With `Cc1ccc(N(O)C(=O)NCCCCNC(=O)N(O)c2ccc(C)cc2)cc1` the Potency was 25000 nM (active). In the case of `CC(=O)NC(CCCN1C(=O)c2ccccc2C1=O)c1nnn(C)n1` (stereo not drawn), the Potency is reported as “inactive”. For `OCCC1CN(Cc2nc3ccccc3s2)CCN1C1CCCC1` (stereo not drawn), the Potency was “inactive”. For `Cc1cccc(NC(=O)CSc2nc3ccccc3o2)c1`, the Potency was “inactive”. In the case of `CC(Sc1ncnc2c1cnn2-c1ccccc1)C(=O)Nc1ccc(N2CCOCC2)cc1` (stereo not drawn), the Potency is reported as “inactive”. For `CCOC(=O)C1(Cc2cccc(Cl)c2)CCCN(C(=O)CCSC)C1` (stereo not drawn), the Potency was “inactive”. For `CC1(C)CC(=O)c2c(O)c(-c3ccccc3)c(=O)n(-c3ccccc3)c2C1`, the Potency was “inactive”. For `CC(C)(C)NC(=S)NNC(=O)c1ccc2ncccc2c1`, the Potency was 3530 nM (active). In the case of `CCOc1cc(C2C(C#N)=C(N)Oc3n[nH]c(C)c32)ccc1OCCN1CCOCC1` (stereo not drawn), the Potency is reported as “inactive”. With `Cc1ccc(C(=O)Nc2ccc(N3CCN(C)CC3)nc2)cc1` the Potency was 31500 nM (active). For `S=C1NCN(CCc2ccccc2)CN1Cc1ccccc1`, the Potency was “inactive”. With `Cc1ccc(C(=O)Nc2nnc(S(=O)(=O)N3CCOCC3)s2)cc1` the Potency was “inactive”. With `O=C(NCC1CCCO1)C(c1ccc(F)cc1)N(Cc1ccc2c(c1)OCO2)C(=O)c1ccc(CN2CCOCC2)o1` (stereo not drawn) the Potency was “inactive”. With `O=C(c1cc2cc(Br)ccc2[nH]1)N1CCc2ccccc21` the Potency was 12500 nM (active). For `O=C(CSc1nnc(-c2ccc([N+](=O)[O-])cc2)o1)Nc1ccccn1`, the Potency was 628 nM (active). With `Cc1ccc2c(c1)sc1nc(=O)n(-c3ccccc3)c(=O)n12` the Potency was 705 nM (active).
